The list is not random: actives were taken first. Their share in the collection is about 2.4%.
MEKK2 mut-MEK5 = signal of MEK5 binding to mutant human MEKK2 PB1 domain. AID 1530. 290,000 compounds, 0.35% hits. percent response, % at 10 µM. bead flow cytometry, Alexa488-MEK5 binding to MEKK2 mutant; in the data active = percent response above about 24%, passing the limit was not always enough
MEKK2 WT-MEK5 = raises or lowers MEK5 binding to wildtype human MEKK2 PB1 domain; Q9Y2U5; bead flow cytometry, Alexa488-MEK5 binding to MEKK2 WT; actives lie on both sides; binding response (% of control), % at 10 µM; 290,000 compounds, 1.1% hits; in the data active = binding response below about 67% or above about 130%
Arbovirus inh = antivirals against arbovirus infection; 200,000 compounds, 0.37% hits; arbovirus infection cell-based antiviral screen; inhibition, % at 10 µM; in the data active = inhibition above about 30%
Pf gametocyte = inhibitors of late stage P. falciparum gametocyte viability | P. falciparum stage V gametocytes, ATP luminescence, 24 h | inhibition, % at 10.9 µM | 150,000 compounds, 0.065% hits;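 active = inhibition above the mean plus 3 SD of compounds within the control limits, set per campaign, cut at about 38% in these data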;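 note: 0% = DMSO wells and 100% = medium only without gametocytes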
MEKK3 PB1 HTS = raises or lowers MEK5 binding to the human MEKK3 PB1 domain; binding response (% of control), % at 10 µM; AID 1529; 290,000 compounds, 1.4% hits; Q99759; bead-based flow cytometry, Alexa488-MEK5 binding to MEKK3; actives lie on both sides; 0 = blocked by unlabeled MEK5, 100 = vehicle;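 active = binding response more than 3 SD above or below the average of its plate-row segment, actives on both sides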;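 note: Alexa488 bead fluorescence after subtracting the streptavidin-only scavenger bead signal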
Target sequence (Q99759 whole entry, looked up, the tested form may be a part): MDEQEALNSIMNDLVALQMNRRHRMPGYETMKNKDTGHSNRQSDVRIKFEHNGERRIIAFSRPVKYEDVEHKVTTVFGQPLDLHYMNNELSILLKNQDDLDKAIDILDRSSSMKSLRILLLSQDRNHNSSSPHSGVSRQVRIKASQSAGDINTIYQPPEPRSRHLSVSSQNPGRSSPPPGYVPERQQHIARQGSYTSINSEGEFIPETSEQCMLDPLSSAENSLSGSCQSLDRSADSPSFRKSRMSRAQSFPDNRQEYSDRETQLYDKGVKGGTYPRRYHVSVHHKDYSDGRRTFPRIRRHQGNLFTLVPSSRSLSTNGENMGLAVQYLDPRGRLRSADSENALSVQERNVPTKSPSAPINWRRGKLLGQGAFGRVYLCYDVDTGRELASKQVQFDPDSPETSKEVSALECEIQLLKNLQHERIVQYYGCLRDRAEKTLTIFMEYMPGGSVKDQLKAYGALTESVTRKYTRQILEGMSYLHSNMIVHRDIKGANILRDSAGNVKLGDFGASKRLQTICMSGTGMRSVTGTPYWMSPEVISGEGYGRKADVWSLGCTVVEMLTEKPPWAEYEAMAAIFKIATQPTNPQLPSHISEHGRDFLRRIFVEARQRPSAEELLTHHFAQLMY
MEKK2wt confirm = raises or lowers MEK5 binding to wildtype human MEKK2, retest; shares compounds with MEKK3 PB1 HTS; bead flow cytometry, Alexa488-MEK5 binding to MEKK2 WT; actives lie on both sides; binding response (% of control), % at 10 µM; 5,900 compounds, 2.4% hits; in the data active = binding response below about 16% or above about 210%; inactive = in between
MEKK2mut-MEK5 = signal of MEK5 binding to mutant human MEKK2, retest | 5,900 compounds, 2% hits | percent response, % at 10 µM | shares compounds with MEKK3 PB1 HTS | bead flow cytometry, Alexa488-MEK5 binding to MEKK2 mutant | AID 1893; in the data active = percent response mostly above about 71%, no sharp cut-off; inactive = mostly below about 38%;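 note: higher means compound restores mutant binding toward wildtype level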
MEKK3 confirm = MEKK3-MEK5 PB1 inhibition, single concentration confirmation; shares compounds with MEKK3 PB1 HTS; bead flow cytometry, Alexa488-MEK5 binding to MEKK3; hits give low values; binding response (% of control), % at 10 µM; 5,900 compounds, 1.8% hits;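 active = binding response below 72% of control, or above a set upper limit, though filed actives all read lower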;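 note: 100% = DMSO only wells and 0% = binding blocked by excess unlabeled MEK5; lower values mean stronger disruption of MEK5 binding to MEKK3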
* = called active by the depositor; nt = no result given; [ ] = another dose, or the depositor's remark.

SMILES	MEKK2 mut-MEK5	MEKK2 WT-MEK5	Arbovirus inh	Pf gametocyte	MEKK3 PB1 HTS	MEKK2wt confirm	MEKK2mut-MEK5	MEKK3 confirm
O=C(NCc1ccccc1C(F)(F)F)C1CC(c2ccc(C(F)(F)F)cc2)=NO1 (centres undefined)	-2	103	nt	10	81*[inhibitor]	101	1	99
Cc1cc(C)cc(N(CC(=O)Nc2ccccc2-c2ccccc2)S(=O)(=O)c2ccccc2)c1	0	107	-8	5	134*	98	-4	102
CCCC1/C(=N/O)CC(c2ccccc2)NC1c1ccccc1 (centres undefined)	-42	7.0*[inhibitor]	-19	nt	4.0*[inhibitor]	101	-3	101
Cc1ccccc1OCc1ccc(C(=O)N2CCOCC2)o1	2	99	nt	nt	104	nt	nt	nt
CCc1cc2ccccc2nc1Cl	-6	93	0	nt	102	nt	nt	nt
O=C1CCC(C(=O)Nc2cccc(Oc3ccccc3)c2)=NN1	-1	99	12	19	107	nt	nt	nt
O=c1[nH]c2ccc(NC(=S)NCCc3ccccc3)cc2[nH]1	-13	44*[inhibitor]	nt	5	41*[inhibitor]	96	3	101
C[C@@H]1COC(=O)[C@H](Cc2ccc(F)cc2)C/C=C\C[C@@H](CC(=O)NCCO)C(=O)N1	nt	nt	nt	6	nt	nt	nt	nt
CC(Sc1nc2ccccc2o1)C(=O)O (centres undefined)	-21	-39*[inhibitor]	11	-11	-3.0*[inhibitor]	103	3	104
S=C(NCC1CCCO1)NC12CC3CC(CC(C3)C1)C2 (centres undefined)	-46	6.0*[inhibitor]	4	nt	4.0*[inhibitor]	93	-8	90
CC(=O)Nc1ccc(OCCC[n+]2ccccc2)cc1	-12	90	-1	7	99	nt	nt	nt
CCOc1ccc(Nc2c3ccccc3nc3ccccc23)cc1	30	149*	nt	3	104	136	19	107
CC(C)C(=O)Nc1c2c(nn1-c1ccc(F)cc1)CSC2	2	100	nt	nt	102	nt	nt	nt
O=C(O)CCSCCCN1C(=O)c2cccc3cccc(c23)C1=O	-1	98	2	2	100	nt	nt	nt
Clc1nc(Nc2ccc(N3CCOCC3)cc2)c2ccccc2n1	-10	89	-7	nt	98	nt	nt	nt
COc1ccc(C2CC2/C(C)=N/OC(=O)C2CC2)cc1 (centres undefined)	-12	65	11	nt	60	nt	nt	nt
CCN1CCN(Cc2c(O)ccc3c2O/C(=C\C=C\c2ccccc2OC)C3=O)CC1	0	95	13	-3	133*	92	-3	97
COc1ccc(NS(=O)(=O)c2cc(NC(=O)CCSc3ccccc3)ccc2OC)cc1	-1	111	-8	nt	145*	100	0	105
Nc1nc2ccccc2n1C(=O)c1ccc(F)cc1	-8	96	-6	11	98	nt	nt	nt
C/C(=N\NC(=O)c1cccc(Br)c1)c1cccnc1	-1	98	nt	nt	97	nt	nt	nt
COc1ccc(Oc2ccc(C(F)(F)F)cc2NC(=O)c2ccc(C)cc2)cc1	37	135	nt	14	142*	105	-2	103
Cc1cccc(C)c1NS(=O)(=O)c1ccc(NC(=O)c2ccc(Cl)c([N+](=O)[O-])c2)cc1	1	115	-40	0	140*	100	-2	101
CN(C)CCCN1c2ccccc2CCc2ccc(Cl)cc21	13	148*	-43	nt	77	131	12	106
O=c1oc2ccccc2c(Nc2ccc3ncccc3c2)c1[N+](=O)[O-]	1	109	-17	26	147*	97	-3	99
N#C/C(=C\c1c(N2CCC(C(N)=O)CC2)nc2ccccn2c1=O)C(=O)NC1CCCCC1	1	99	nt	nt	99	nt	nt	nt
SMILES	MEKK2 mut-MEK5	MEKK2 WT-MEK5	Arbovirus inh	Pf gametocyte	MEKK3 PB1 HTS	MEKK2wt confirm	MEKK2mut-MEK5	MEKK3 confirm
CCOC(=O)c1c(C)[nH]c(C)c1S(=O)(=O)NC1CCN(C(=O)OCC)CC1	4	104	nt	nt	100	nt	nt	nt
COc1cc(NC(=O)CSc2ncnc3sc4c(c23)CCCC4)c(C(=O)O)cc1OC	0	102	nt	nt	104	nt	nt	nt
O=C(CSc1ccc(Cl)cc1)Nc1ccc(C2SCCS2)cc1	1	104	nt	-2	103	nt	nt	nt
CCN(CC)CCN1C(=O)/C(=C\c2ccc(Cl)c([N+](=O)[O-])c2)SC1=Nc1ccc(OC)cc1	36*	197*	nt	nt	109	154	25	108
O=S(=O)(N1CCCCC1)N1CCN(CC(O)COc2ccc3cc(Br)ccc3c2)CC1 (centres undefined)	8	130	22	nt	100	nt	nt	nt
COCC1CCCCN1Cc1cn(-c2ccccc2)nc1-c1ccc2c(c1)OCO2 (centres undefined)	-8	95	-1	23	98	nt	nt	nt
COc1cc(/C=C(\NC(=O)c2ccccc2)C(=O)NCC(=O)O)c([N+](=O)[O-])cc1OC	0	108	-1	-14	132*	109	21	111
CC(C)CCOP(=O)(c1ccccc1)c1ccccc1	-1	104	-6	-10	112	nt	nt	nt
Oc1ccccc1CN1CCCN(Cc2ccccc2O)C1	7	111	70*	-33	124*	107	3	101
Cc1ccc(NS(=O)(=O)c2cccc(C(=O)N/N=C/c3ccc4c(c3)OCCO4)c2)c(C)c1	0	110	-10	nt	129*	97	-3	98
CCN(CC)c1ccc(C(=O)NC(=S)N2CCN(Cc3ccc4c(c3)OCO4)CC2)cc1	-1	107	3	-7	145*	101	0	102
CC(=O)NCc1ccc(-c2csc(-c3cccs3)n2)cc1	1	98	nt	nt	98	nt	nt	nt
COc1ccc(NC(=O)CN2CCC(NC(=O)C3CCCCC3)CC2)cc1	3	106	-7	-19	105	nt	nt	nt
O=C(COC(=O)C1=COCCO1)Nc1ccc(OC(F)F)cc1	-12	80	11	3	93	nt	nt	nt
COc1cc2ccccc2cc1C(=O)Nc1sc2c(c1C(N)=O)CCN(C(C)C)C2	29*	150*	nt	nt	107	170	42	110
CCCCCc1ccc(OCCC[n+]2ccccc2)c(CCCCC)c1	19	145*	nt	-7	96	146	30	104
